Results from PubChem BioAssay (NCATS).
Some of the results follow. Where a call stands in place of a potency, no number is given. Results filed as inconclusive are left out. Calls of active or inactive are those of the source. The call rests on the fitted dose curve; in most records, active means well fitted inhibition curve with a large enough effect; inconclusive means small, poorly fitted or top-dose-only effect; inactive means flat fitted curve, though single readings scatter.

Test system: NanoLuc luciferase (engineered Oplophorus gracilirostris luciferase)
Experiment: Biochemical NLuc saturation counterscreen for small molecule modulators of PMP22 gene expression - Nano-Glo assay (AID 1508638)
Settings: Secreted NLuc enzyme (filtered S16 cell medium), Nano-Glo luminescence; series mostly up to 57.5 µM
From the text: Assay Provider: Jim Inglese Ph.D. National Center for Advancing Translational Science, National Institutes of Health, Rockville, MD CMT is a heterogeneous group of neurological disorders that affect approximately 1 in 2,500 people. In particular, the most common form of CMT, CMT1A is genetically linked to the duplication of the PMP22 gene which leads to Schwann cell overexpression, thus manifesting itself as a typical case of dose-sensitive diseases. To identify small molecule compounds that can mediate the expression of PMP22 we developed a phenotypic assay screening strategy by utilizing genome editing techniques to construct Schwann cell lines containing novel reporter technology to monitor the transcriptional or translational regulation of PMP22. For high sensitivity we use a bioluminescent reporter system embedded in the 3' UTR of the PMP22 gene (S16(c9) Pmp22-F2sN) to identify compounds that inhibit gene expression. […] We can further discriminate the effect of all transcriptionally active molecules on PMP22 translation or stability with an assay that incorporates a short NLuc peptide (HiBiT) at the C-terminus of expressed PMP22 (S16(f8) PMP22-HiBiT) allowing alpha complementation and luminescence detection of membrane-associated PMP22 protein. These assays were screened against the NCATS Sytravon Library Collection. Miniaturization of these assays to 1536-well plate format for quantitative high throughput screening (qHTS) yielded rich data sets immediately from the qHTS assay (S16(c9) Pmp22-F2sN), when compared with data from a cell viability assay (Cell TiterGlo) to identify compounds that decreased the output signals through cellular toxicity to streamline the selection process of actives for subsequent characterization using the HiBiT assay (S16(f8) PMP22-HiBiT).
Biochemical Promega Nano-Glo solution NLuc assay PROTOCOL TABLE (format as described by Inglese J, Shamu CE and Guy RK. 2007) SEQUENCE No. (e.g., 1, 2, 3, etc.); PARAMETER (e.g., Cells, Incubation, Reagent, etc.); VALUE and DESCRIPTION. 1. Reagent. Add 2 uL substrate per well into Greiner 1536-well white/solid bottom high base, medium binding plates. 2. Compounds. Library compounds and controls added at 23nL per well, transferred by Pin Tool. 3. Incubation. Incubate plates 5 min at ambient temperature. 4. Reagent. Add 2uL NLuc enzyme solution per well of Greiner 1536-well plates. 5. Incubation. Incubate plates at room temperature for 10 min., protect from light. 6. Detector. FLuc luminescence measured using CCD-based camera (Viewlux). NOTES (numbers refer to Sequence numbers above; values are from representative experiments) 1. Freshly prepared Nano-Glo Luciferase Assay System reagent per Promega instructions, product N1120, and filtered through […]. 4. Enzyme was obtained by filtering media of S16 cells expressing secreted NLuc (Inglese et al. 2014) grown to 80-90% confluency in DMEM High Glucose, No Phenol Red media + 10% heat inactivated FBS + 1% Pen/Strep supplemented media6. Luminescence Read (Fluc): Clear filter; Exposure = 10 sec, Gain = High, Speed = Slow, Binning = 2X 6. Luminescence Read (Nluc): Clear filter; Exposure = 1 sec, Gain = High, Speed = Slow, Binning = 2X REFERENCES: 1. Inglese J, Shamu CE and Guy RK, Reporting data from high throughput screening of small molecule libraries, Nature Chemical Biology, 2007, 3(8): 438-441. doi.org/10.1038/nchembio0807-438 2. Yasgar A, Shinn P, Jadhav A, Auld DS, Michael S, Zheng W, Austin CP, Inglese J and Simeonov A, Compound Management for Quantitative High-Throughput Screening. J. Assoc. Lab. Auto., 2008, 13: 79-89. doi: 10.1016/j.jala.2007.12.004 3. Inglese, J., Dranchak, P., Moran, J. J., Jang, S. W., Srinivasan, R., Santiago, Y., Zhang, L., Guha, R., Martinez, N., MacArthur, R., Cost, G. J., and Svaren, J. (2014) Genome editing-enabled HTS assays expand drug target pathways for Charcot-Marie-tooth disease, ACS Chem Biol 9, 2594-2602.
Potency means the concentration at half of the fitted maximal effect.

SMILES | Potency
CCc1ccc(C2CC(=O)c3c([nH]c(C(=O)OCc4ccc(C)cc4)c3C)C2)cc1 (stereo not given) | inactive
Cc1ccc(C)n1-c1nnc(N2CCC(C(=O)NCc3ccccc3Cl)CC2)s1 | inactive
CCOC(=O)c1ccc(NC(=O)CSc2nc3c([nH]c4ccccc43)c(=O)n2C)cc1 | inactive
CC(=O)N1CCCc2cc(S(=O)(=O)N3CCCC(C(=O)N4CCN(c5cccc(Cl)c5)CC4)C3)ccc21 (stereo not given) | inactive
COc1ccc(-c2onc(C)c2C)cc1S(=O)(=O)NCC1CCN(Cc2cccc(F)c2)CC1 | inactive
Cc1cccc(Nc2cc(C)nc(-n3nc(C)cc3C)n2)c1 | 6.11 µM (active)
CCOC(=O)c1c(C)[nH]c(CCC(=O)NCCCN2CCN(c3cc(C)ccc3C)CC2)c1C | inactive
CCC1=Nc2cc(C(=O)NCCCOC(C)C)ccc2Sc2ccc(C)cc21 | inactive
COc1ccc(CCNC(=O)c2cc(=O)c3c(C)cc(C)cc3o2)cc1OC | 0.343 µM (active)
CCCn1c2ccccc2c2cnn(CC(=O)NCC3CCN(Cc4ccc(C)cc4)CC3)c(=O)c21 | inactive
CCCS(=O)(=O)c1ncc(Cl)c(C(=O)Nc2scc(-c3ccccc3)c2C(=O)OCC)n1 | inactive
CCOc1ccc(NC(=O)c2c(NC(=O)Cc3ccccc3)sc3c2CCC(C)C3)cc1 (stereo not given) | inactive
COc1ccccc1Nc1c2c(nc3ccc(NC(=O)/C=C/c4cc(OC)c(OC)c(OC)c4)cc13)CCCC2 | 4.32 µM (active)
Cc1ccc(CCNC(=O)C2CCN(c3nnc(-n4cccc4CNc4ccc(C)cc4)s3)CC2)cc1 | inactive
CCC1CCCCN1CCCNC(=O)c1cc2c(Cl)nc3ccccc3c2s1 (stereo not given) | inactive
Cc1cc(OCC(=O)NCC2(N(C)C)CCCCC2)cc(C)c1Cl | inactive
Cc1ccc(NC(=O)c2nc(S(=O)(=O)Cc3cccc(C)c3)ncc2Cl)cc1 | inactive
CCOCCCNC(=O)c1c(NC(=O)c2nc(SC)ncc2Cl)sc2c1CCCC2 | inactive
Cc1nnc(SCC(=O)NCc2ccccc2Cl)c2nn(-c3ccccc3)c(C)c12 | inactive
CC(C)(C)c1ccc(C(=O)NCC(c2ccco2)S(=O)(=O)c2ccc(F)cc2)cc1 (stereo not given) | inactive
CCOC(=O)c1c(C)[nH]c(CCC(=O)NCCCN2CCN(c3cccc(Cl)c3)CC2)c1C | inactive
CCCCOc1ccc(CN2C(=O)C(=O)c3cc(Br)cc(C)c32)cc1OC | inactive
O=C(c1ccc(C(F)(F)F)cc1)N1CCC(c2nc(-c3ccc(S(=O)(=O)N4CCCC4)cc3)no2)CC1 | inactive
O=C(c1ccc2c(c1)N(Cc1ccc(F)cc1)C(=O)c1ccccc1S2(=O)=O)N1CCN(c2ccccn2)CC1 | 3.43 µM (active)
Cc1ccc(OCCSc2nc3ccc(NC(=O)COc4ccc(C)cc4)cc3s2)cc1 | inactive
